Assay outcomes: PubChem BioAssay, National Center for Advancing Translational Sciences (NCATS)
Compounds with a hit are over-represented: about 1.9% of the library has one in this group of screens.
PKM2 act: PKM2 (human) enzyme activation. P14618. purified PKM2, Kinase-Glo ATP luminescence, activation; response scale: 0% is enzyme alone, no compound. Potency, µM (doses to about 57.5 µM), for the others: top-dose activation, hits mostly activators. 260,000 compounds, 0.34% hits. AID 1631; note: potency is the fitted concentration of half-maximal effect; % is set by controls: 0 for no effect and ±100 for the full control effect; nearly all actives have a fitted effect of over 55% in size
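Purified hPK-M2 (>95%) run at intermediate activity with 0.1 mM ADP and 0.5 mM PEP in 50 mM imidazole pH 7.2, KCl, MgCl2; 1 h room temperature. ATP formed read by Kinase-Glo luminescence; normalized to uninhibited and no-enzyme controls.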
ClpP mod: qHTS Assay for Activators of ClpP; purified B. subtilis ClpP, FRET peptide cleavage, 20 min; AID 651965, 2013; Potency, µM (top dose mostly 57.5 µM), without a hit: at the highest dose activity change, negative = active; ATP-dependent Clp protease proteolytic subunit (Bacillus subtilis (strain 168)), P80244; 340,000 compounds, 1.9% hits; active = well fitted falling curve with a large enough effect; inconclusive = small, poorly fitted or top-dose-only effect; inactive = no such curve, though single readings can be large or run the other way; note: potency is the fitted concentration of half-maximal effect; the source files actives as falling curves though it sought activators and does not explain the sign; nearly all actives have a fitted effect of over 65% in size
Target sequence (P80244 whole entry, looked up): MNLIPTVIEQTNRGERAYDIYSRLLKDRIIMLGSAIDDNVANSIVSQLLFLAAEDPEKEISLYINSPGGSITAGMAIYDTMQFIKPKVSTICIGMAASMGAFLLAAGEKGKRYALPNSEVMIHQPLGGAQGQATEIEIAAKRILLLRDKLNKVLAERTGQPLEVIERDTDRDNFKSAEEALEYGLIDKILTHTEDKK
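ClpP 10 microg/mL final, pH 8 Tris/KCl buffer with BSA, glycerol, Tween-20; compound pinned in; FRET-FV substrate; RT 20 min; Ex320/Em430; ΔFRET vs ADEP 5.8 microM, DMSO, no enzyme.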
Pin1 inh: blocks the human prolyl isomerase Pin1; AID 504891; Q13526; 390,000 compounds, 0.009% hits; Pin1 FP peptide displacement, HiFluor488, 10 min; Potency, µM (series often up to 115 µM), without a hit: at the top dose activity, negative = inhibition, hits mostly inhibitors; active = well fitted inhibition curve with a large enough effect in the polarisation, with a control signal flat, not every such curve was filed as active; inconclusive = small, poorly fitted or top-dose-only effect, or effect the other way, or a change in a side signal; inactive = no such curve, though single readings can be large or run the other way; the % refers to the polarisation; note: potency is the fitted concentration of half-maximal effect; % is set by controls: 0 for no effect and ±100 for the full control effect
Target sequence (Q13526 whole entry, looked up): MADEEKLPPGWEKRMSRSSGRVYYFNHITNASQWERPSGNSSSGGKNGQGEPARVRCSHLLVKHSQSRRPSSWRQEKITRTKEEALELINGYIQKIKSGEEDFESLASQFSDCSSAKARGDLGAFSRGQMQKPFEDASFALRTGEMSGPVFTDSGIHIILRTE
USP2a inh: inhibitors of human ubiquitin-specific protease USP2a; 330,000 compounds, 0.01% hits; USP2 core, Ub-CHOP2 coupled fluorogenic reporter, 485/531; Potency, µM (top dose mostly 38.3 µM), for the others: top-dose activity change, negative = inhibition, actives largely listed as inhibitors;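 note: potency is the fitted concentration of half-maximal effect; plate controls were DMSO wells for no effect and full inhibition by NEM control for full effect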
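USP2 core (10nM final) preincubated 30min RT with compound in 20mM Tris-HCl pH 8.0, 2mM CaCl2, 2mM beta-mercaptoethanol, 0.05% CHAPS; 25nM Ub-CHOP2 plus 25nM reporter substrate added, fluorescence (Ex485/Em531) read after 60min.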
IL2 activator: activators of IL-2; 360,000 compounds, 0.065% hits; IL-2 activation reporter assay, cell-based qHTS; stimulated with anti-CD3/CD4/CD28 beads; in transgenic mouse T cells; activation, % (series mostly up to about 46 µM); in the data active = activation above about 50%; inconclusive = mostly about 30% to 49%; note: 0% is about no effect
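Unstimulated transgenic mouse T cells, 750 per well, received compound and, after 60 minutes, anti-CD3/anti-CD4 bead plus anti-CD28 stimulation. EGFP and DsRed were quantified after 18 hours.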
a7 integrin act: integrin-mediated muscular dystrophy alleviation activation; Potency, µM (doses to about 38.3 µM), without a hit: at the top dose activation, actives largely listed as activators; alpha7betagal myoblasts, beta-gal FDG fluorescence, 48 h; 350,000 compounds, 0.064% hits; AID 624291;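 note: potency is the fitted concentration of half-maximal effect; 100% = response of the positive control SU9516; nearly all actives have a fitted effect of over 60% in size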
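Alpha7betagal+/- myoblasts (passage 13) were plated 16-24 hr, then exposed to compounds (1:260 dilution of DMSO stock) for 48 hours at 37C. After MPER lysis, β-galactosidase reporter activity was read as FDG fluorescence (ex 480/em 540) after 30 minutes.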
An asterisk follows results filed as active; u = inconclusive; x = not tested or not shown; ! = not active in a repeat; [ ] = another dose, or the depositor's remark. Unless noted, calls come from the whole dose curve; as a rule, active = well fitted curve in the direction sought with a large enough effect; inconclusive = small, poorly fitted or top-dose-only effect, or another doubt; inactive = no such curve, though single readings can be large; an effect the other way counts as inactive or inconclusive.

SMILES	PKM2 act	ClpP mod	Pin1 inh	USP2a inh	IL2 activator	a7 integrin act
CCn1c(C)c(C)c2cc(C(=O)NCCc3ccco3)ccc21	28µM*	-15%	5%	-1%	-1	34%
O=C(CCCCCN1C(=O)c2ccccc2C1=O)NCc1ccco1	-2%	18µM*	-8%	3%	0	-10%
Cc1cccc(NS(=O)(=O)c2c(C)nc3sccn3c2=O)c1C	x	-3%	-1%	x	x	x
CC(C(=O)N1CCCCC1)n1ncn2cccc2c1=O (stereo unspecified)	-1%	28µM*	-3%	2%	0	4%
CC(C)Cn1c(N)c(C(=O)NCCN2CCOCC2)c2nc3ccccc3nc21	16%	28µM*	7%	-12%	0	-29%
CCCCCCCCCC[Si](C)(C)CCC(=O)N[C@@H](Cc1ccc(C)cc1)c1ccccc1	x	-1%	x	x	x	x
O=C(Cn1ccc2ccccc2c1=O)NCCC(=O)Nc1cccnc1	-6%	-23%	-8%	2%	-1	-5%
Cc1cccc(N2C(S)=C(C#N)C(=O)NC2c2ccco2)c1 (stereo unspecified)	-5%	x	5%	-1%	-2	-11%
CCCN(CCC)c1ccc(/C=C/c2sc3ccccc3[n+]2CCCCI)cc1	x	2%	x	x	x	x
Cc1ccc(SC2=NS(=O)(=O)c3ccccc32)c(C)c1	x	0%	u	x	x	x
COc1ccc(SCC(CC(C)C)N2CCN(C)CCC2=O)cc1 (stereo unspecified)	x	x	5%	x	x	x
O=C(Nc1ccccc1)c1ccccc1N=Cc1ccccc1O	2%	35µM*	-5%	2%	0	24%
CC(OCc1ccccc1)C(NC(=O)OC(C)(C)C)C(=O)NC1COC2CC(n3cc(F)c(=O)[nH]c3=O)OC12 (stereo unspecified)	x	x	0%	x	x	x
Cc1ccc(-c2ccc(CCC(=O)O)o2)cc1	20%	16µM*	1%	2%	-2	-11%
CN1CCN(C(=O)c2ccc(-c3ccccc3)cc2)CC1	-2%[11.5 µM]	32µM*	-9%	0%	1	-10%
CCOc1ccc(NC(=O)COC(=O)c2ccccc2OCC(=O)N(C)C)cc1	x	-1%	x	x	x	x
Cc1ccc(CCNS(=O)(=O)c2c(C)nc3sc(C)c(C)n3c2=O)cc1	x	6.3µM*	2%	x	x	x
COC(=O)c1ccccc1NC(=O)Oc1ccc(C(C)C)cc1	1%	32µM*	14%	2%	-1	16%
CCc1ccccc1NC(=O)CSc1nncn2c1cc1oc(C)cc12	x	-5%	11%	x	x	x
COc1ccc(S(=O)(=O)N2CCN(C(=O)CNC(=O)c3ccc4c(c3)OCO4)CC2)cc1	x	28µM*	-3%	1%	-5	-2%
Cc1ccc(-n2c(=O)c3c4c(sc3n(Cc3cc(=O)n5ccccc5n3)c2=O)CCC4)cc1C	7%	28µM*!	5%	4%	-1	-11%
Clc1nnc2ccc(-c3ccccc3)nn12	-1%	25µM*	2%	0%	-1	0%[7.66 µM]
Oc1ccc2ccccc2c1/C=N/Nc1nnc(-c2ncc[nH]2)c2ccccc12	15%	3%	u	1%	56*	-57%
Cc1ccc(S(=O)(=O)N2CCN(c3ccc(C(=O)N4CCOCC4)cc3[N+](=O)[O-])CC2)cc1	1%	28µM*	1%	-2%	-1	5%
CCNC(=O)N1c2ccc(OC)cc2C(C)=CC1(C)C	-4%	32µM*	u	0%	-1	-12%
O=C(Nc1ccc(F)cc1F)c1cc2nc3c(c(C(F)(F)F)n2n1)CCCC3	-7%	1%	-4%	7%	-3	9%
CN1CCN(c2cc(-c3ccccc3)nc3cc(-c4ccc(F)cc4)nn23)CC1	-3%	22µM*	-11%	-1%	0	-13%
Cc1c(Cl)cccc1NC(CC(=O)c1ccccc1)C(=O)O (stereo unspecified)	u	25µM*	-12%	-1%	-1	-27%
